Source: PubChem (several laboratories)
CYP2C19 act: activators of human cytochrome P450 2C19. P33261. activation factor at 5 µM. 96,000 tested, under 10 active. recombinant CYP2C19, luciferin-H EGE luminescence; stronger effect = higher value; 0 = fully inhibited enzyme, 1 = untreated enzyme;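 active = activation factor of at least 2 at 5 µM in the primary screen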
Target sequence (P33261 whole entry, looked up): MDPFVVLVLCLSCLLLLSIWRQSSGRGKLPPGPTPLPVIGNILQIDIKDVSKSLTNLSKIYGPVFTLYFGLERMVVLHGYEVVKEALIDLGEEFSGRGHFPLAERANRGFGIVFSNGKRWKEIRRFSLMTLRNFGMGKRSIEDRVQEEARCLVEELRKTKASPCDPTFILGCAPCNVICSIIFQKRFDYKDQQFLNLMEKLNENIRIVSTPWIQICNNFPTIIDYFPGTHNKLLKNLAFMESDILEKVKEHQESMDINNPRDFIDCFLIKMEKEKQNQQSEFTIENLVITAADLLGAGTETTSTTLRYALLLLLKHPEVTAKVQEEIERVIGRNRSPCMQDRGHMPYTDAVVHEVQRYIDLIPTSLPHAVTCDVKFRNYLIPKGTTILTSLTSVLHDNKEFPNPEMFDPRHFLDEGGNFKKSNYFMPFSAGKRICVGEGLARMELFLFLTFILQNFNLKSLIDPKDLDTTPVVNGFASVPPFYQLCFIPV
CYP2C19 inh: blocks human cytochrome P450 2C19; P33261; CYP2C19 Supersomes, luciferin-H EGE luminescence, 30 min; inhibition, % at 5 µM; 21% of 96,000 active; AID 778;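 active = CYP2C19 inhibition above a set limit at 5 µM in the primary screen, cut at about 50% in these data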
CYP2C9 inhib: human CYP2C9 inhibition; 20% of 96,000 active; AID 777; P11712; inhibition, % at 5 µM; CYP2C9 Supersomes, luciferin-H conversion, luminescence;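 active = blocking of liver enzyme CYP2C9 beyond about 50% at 5 µM, limit read from the data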
PostGolgi yeast: growth inhibition of a yeast mutant, post-Golgi transport screen; post-Golgi transport phenotypic cell assay; inhibition, % at 10 µM; 0.9% of 98,000 active;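 also: yeast cells grown in 1536-well plates; yeast grown about 18 h at 30C before absorbance read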
PostGolgi ctrl: yeast control strain growth, post-Golgi counter-screen; efflux-deficient yeast background strain, growth absorbance A615, 16 h; inhibition, % at 10 µM; 5% of 98,000 active; AID 738
CYP2C9 activ: CYP2C9 (human) activation; P11712; recombinant CYP2C9, luciferin-H conversion, luminescence; stronger effect = higher value; factor 1 = untreated enzyme, 0 = blocked; activation factor at 5 µM; 1.4% of 96,000 active; AID 1024;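 active = activation factor of 2 or more for CYP2C9 at a 5 µM dose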
Of the large screens only hits and unclear results are named; the others gave an inactive call. An excerpt weighted towards active compounds, which were near 32% of everything screened. Rule as the data show it, unless noted: active = inhibition above about 30%; inactive = the rest.

O=C(NCC1CCCO1)c1sc(=S)n2c1[nH]c(=O)c1ccc(C(=O)N3CCCCC3)cc12 (stereo unspecified)	CYP2C9 inhib 86
Cc1ccc(C(=O)Nc2nncs2)cc1S(=O)(=O)N1CCOCC1	none
CC(=C/c1ccco1)/C=N/N1CCN(c2ccccc2)CC1	CYP2C19 inh 55
CCOCCn1c(COc2ccccc2)nc2ccccc21	CYP2C19 inh 50.7
O=C1N2CCSC2=NC1(Nc1nccs1)C(F)(F)F (stereo unspecified)	none
CCCCn1c(CN2CCOCC2)nc2c1c(=O)n(C)c(=O)n2C	none (no result: PostGolgi yeast, PostGolgi ctrl)
Cc1ccc(C)c(S(=O)(=O)N2CCN(C(=O)Cn3c(C(F)(F)F)nc4ccccc43)CC2)c1	none
COC(=O)c1ccc(CSc2nc3ccccc3s2)o1	CYP2C19 inh 94.7
CCOC(=O)c1ccc(NC(=O)CC2SC(=NC)N(C)C2=O)cc1 (stereo unspecified)	none
Cc1cc(C)nc(N(C#N)S(=O)(=O)c2ccccc2)n1	none
O=C1/C(=C\c2ccccc2)CCc2c1[nH]c1ccccc21	CYP2C19 inh 91
CCOc1ccc2nc(NC(=O)CSc3nnnn3C3CCCCC3)sc2c1	PostGolgi ctrl 42.5
CN(C)CCCOC(=O)c1ccc(Cl)cc1Cl	none
Cc1cc(C)n(CC(O)COc2ccccc2)n1 (stereo unspecified)	none
CN1CCN(Cn2cc(/C=C/C(=O)c3ccccc3)c3ccccc32)CC1	CYP2C19 inh 81.4, CYP2C9 inhib 95.7, PostGolgi ctrl 34.0
CNc1nc(NCCOC23CC4CC(CC(C4)C2)C3)nc(OCC(F)(F)F)n1	none
CCCCCNc1nc(NCCCO)c(C#N)c2c1CN(C)CC2	CYP2C9 inhib 54
Cc1nn(C)c(C)c1NC(=O)Nc1cccc(C(F)(F)F)c1	none
OCCCc1nc2ccccc2n1CCOc1ccccc1	CYP2C19 inh 84.1
CCOC(=O)c1cnc(SCc2ccccc2)nc1N	none
CC(C)Oc1ccc(C(=O)N2CCCc3ccccc32)cc1	CYP2C19 inh 97, PostGolgi ctrl 31
COc1cc(OC)c(Cl)cc1N	none
CC1(C)CN2C(=S)N(c3ccccc3)C(c3ccccc3)N2C1 (stereo unspecified)	CYP2C19 inh 67, CYP2C9 inhib 66
CC1CCC(C(=O)NC(C(=O)N2CCN(c3ccccn3)CC2)C(C)C)CC1 (stereo unspecified)	none
COc1ccc(CC(=O)OCC(=O)Nc2ncc(Cl)cc2Cl)cc1OC	CYP2C19 inh 51.4
NC(=O)CSc1ncc(-c2ccccc2)[nH]1	none
CSc1[nH]c(=O)c(C(=O)O)cc1C#N	none
C=CCOc1ccc2ccccc2c1CNCCCN1CCOCC1	none
Cc1ccc(S(=O)(=O)NCCCCCC(=O)Nc2nccs2)cc1	CYP2C19 inh 74, CYP2C9 inhib 80
O=C1C(Cl)=C(NCC2CCCO2)C(=O)N1c1cccc(Cl)c1Cl (stereo unspecified)	CYP2C19 inh 82
CCOC(=O)C1(S(=O)(=O)c2ccc(Cl)cc2)CCN(Cc2ccc(Cl)cc2)CC1	CYP2C19 inh 57.0, CYP2C9 inhib 68.6
CC1(C)CC2CC(C)(CN2C(=O)CN2C(=O)c3ccccc3C2=O)C1 (stereo unspecified)	none
CCc1ccc(-c2nc(CN3CCC(C(=O)NCc4ccco4)CC3)c(C)o2)cc1	none
COc1ccc(C(=O)CSc2nnc(-c3cc4ccccc4cc3O)n2Cc2ccco2)cc1	CYP2C9 inhib 80, PostGolgi ctrl 56
CCOC(=O)C(NCc1ccccc1OC)(NC(=O)CC)C(F)(F)F (stereo unspecified)	none
CCCc1n[nH]c2c1/C(=N/O)CC(c1ccccc1)C2 (stereo unspecified)	CYP2C19 inh 77
CCOC(=O)C1CCCN(C(=O)c2cc(=O)c3ccccc3o2)C1 (stereo unspecified)	none
O=C(Nc1cccc(Cl)c1)OCc1cn(-c2ccc(Cl)cc2)nn1	none (no result: CYP2C19 act, CYP2C19 inh, CYP2C9 inhib, CYP2C9 activ)
Cc1ccccc1OCc1nc2ccccc2c(=O)n1N	CYP2C19 inh 53, CYP2C9 inhib 50
CC(=O)c1c(C)[nH]c(C(=O)N2CCCCCC2)c1C	none
O=C(CCCc1ccccc1)Nc1cccc2c1CCCC2	PostGolgi ctrl 37, CYP2C9 activ 2.6
CC1CC(C(F)(F)C(F)(F)F)n2nc(C(=O)O)cc2N1 (stereo unspecified)	none
COc1ccc2c(c1)N(C)C(=O)CC(c1ccccc1)=N2	CYP2C19 inh 94, CYP2C9 inhib 98
O=C(CCNS(=O)(=O)c1cccc2nonc12)NCc1cccs1	CYP2C9 activ 2
CCCn1nc2cc(C(=O)NCc3ccccc3OC)ccc2c1OCC	none
COc1cc(CN2CCC(C(=O)N3CCC(C)CC3)CC2)cc(Br)c1O	none
CCCCC(=O)Nc1ccc(NC(=O)c2ccccc2OC)cn1	CYP2C19 inh 77.9, CYP2C9 activ 3.5
N#Cc1c(-c2ccc(Cl)cc2)ccn2nc(C3CCCCC3)nc12	CYP2C9 inhib 85
COc1ccc(C(=O)N(CC2CCCO2)C(C(=O)NC2CCCC2)c2ccc(Cl)cc2)cc1OC (stereo unspecified)	none
CCOC(=O)C(C)Sc1nc(-c2ccco2)cc(C(F)(F)F)c1C#N (stereo unspecified)	none
COc1ccc(N(CC(=O)Nc2cccc(N(C)S(C)(=O)=O)c2)S(C)(=O)=O)cc1OC	none
Cc1cc(S(=O)(=O)NC2CCCCC2)ccc1OCC(=O)NCc1ccccn1	CYP2C9 inhib 54.0
CCC(=O)c1cc(F)c(N2CCN(C(=O)Cc3ccccc3)CC2)cc1C	CYP2C19 inh 84.9, CYP2C9 inhib 83.5
CCOc1ccc2[nH]c3c(N4CCN(c5ccccn5)CC4)ncnc3c2c1	CYP2C19 inh 80.0, CYP2C9 inhib 68.8
CC(C)(Oc1ccc(Cl)cc1)C(=O)N/N=C/c1cn[nH]c1-c1ccccc1	CYP2C19 inh 72, CYP2C9 inhib 72
Cn1c(=O)[nH]c(=O)c2c1nc(CN1CCOCC1)n2CCCc1ccccc1	none
CCOC(=O)C(NCc1ccc2c(c1)OCO2)(NC(=O)c1ccccc1)C(F)(F)F (stereo unspecified)	CYP2C19 inh 96, CYP2C9 inhib 74
CCOC(=O)c1ccccc1NC(=O)COC(=O)C1=COCCO1	CYP2C9 inhib 68
O=S(=O)(NCCc1ccncc1)c1ccc(S(=O)(=O)N2CCCCCC2)cc1	CYP2C19 inh 99, CYP2C9 inhib 92
CCC1(CC)NC(=O)N(CC(=O)Nc2sc3c(c2C(N)=O)CCC3)C1=O	CYP2C9 inhib 74
COc1ccc(C(=O)n2nc(-c3ccccc3)nc2N)cc1OC	none
CC(=O)c1cc2c(cc1NS(=O)(=O)c1ccc(C)cc1)OCCO2	none
COc1ccc(C)cc1NC(=O)CSc1nnc(COc2ccccc2)n1Cc1ccco1	CYP2C19 inh 87.2
COc1ccccc1-c1nc(-c2ccccn2)no1	CYP2C19 inh 79.1
CCn1c(COc2ccc(C)cc2)nnc1SCC(=O)Nc1ccc2c(c1)OCCO2	none
CC(CCc1ccccc1)NC(=O)CSc1nc(N)cc(N)n1 (stereo unspecified)	CYP2C19 inh 56
